Here are results for 40 molecules from the supplement of paper PMC3414501.

Where a name gives a salt, the structure may show the parent alone. Unmarked numbers belong to inactive results.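 Rule for the calls: active = HIS4 sensitivity z-score above 5 vs DMSO controls; inactive = score 5 or below.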

This test deals with S. cerevisiae NKY1551 his4x/his4B, sporulating. Put plainly: HIS4 meiotic recombination assay sensitivity score (z-score vs DMSO controls); higher = stronger inhibition of sporulation/recombination, active = hit call of the paper. Here is the method:
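NIH Clinical Collection compounds were added 1:100 from stock (about 100 µM final) to S. cerevisiae. Growth: average doubling time (AvgG) over 24 h of BY4741 (wild-type) or AD1-9 (drug-efflux-pump deficient) in rich media. HIS4: the his4x/his4B heteroallelic recombination reporter strain (SK1) was sporulated 5 h with compound at 30°C, then colony density was read on -his plates after 48 h. Sensitivity score = (compound − mean of 8 DMSO controls)/SD of DMSO controls. Hit cutoffs are >2 for growth and >5 for sporulation.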
`CC(=O)N1CCN(c2ccc(OCC3COC(Cn4ccnc4)(c4ccc(Cl)cc4Cl)O3)cc2)CC1` (stereo not given) [Ketoconazole] (stock concentration (mM, diluted 1:100): 10): the “HIS4 meiotic recombination assay sensitivity score” value was -1.74.

Consider `COc1cc(OC)c(C(=O)CCCN2CCCC2)c(OC)c1` [Buflomedil hydrochloride] (stock concentration (mM, diluted 1:100): 8.9), for which the “HIS4 meiotic recombination assay sensitivity score” value was -1.08.

Take `CC[C@@]1(O)C(=O)OCc2c1cc1n(c2=O)Cc2cc3c(CN(C)C)c(O)ccc3nc2-1` [Topotecan hydrochloride] (stock concentration (mM, diluted 1:100): 9.2): the “HIS4 meiotic recombination assay sensitivity score” value was 0.22.

With `COc1cc(C(=O)NC2CCCNC2)cc(OC)c1OC` (stereo not given) [Troxipide] (stock concentration (mM, diluted 1:100): 10.1), the “HIS4 meiotic recombination assay sensitivity score” value is -0.27.

Turning to `O=c1[nH]c(=O)n(C2CCCO2)cc1F` (stereo not given) [Ftorafur] (stock concentration (mM, diluted 1:100): 10), the “HIS4 meiotic recombination assay sensitivity score” value was 0.93.

Take `CCOC(=O)C1=C(C)NC(C)=C(C(=O)OC)C1c1cccc([N+](=O)[O-])c1` (stereo not given) [Nitrendipine] (stock concentration (mM, diluted 1:100): 10): the “HIS4 meiotic recombination assay sensitivity score” value was 1.41.

`CC[C@H](C)C(=O)O[C@H]1CCC=C2C=C[C@H](C)[C@H](CC[C@@H]3C[C@@H](O)CC(=O)O3)[C@H]21` [Mevastatin] (stock concentration (mM, diluted 1:100): 10): the “HIS4 meiotic recombination assay sensitivity score” value is 1.32.

For `CN1CCN(C2=Nc3cc(F)ccc3Cc3ccccc32)CC1` [Fluperlapine] (stock concentration (mM, diluted 1:100): 10), the “HIS4 meiotic recombination assay sensitivity score” value is -1.76.

For `NC(N)=NC(=O)c1nc(Cl)c(N)nc1N` (stock concentration (mM, diluted 1:100): 8.2), the “HIS4 meiotic recombination assay sensitivity score” value is 2.44.

On to `CN1[C@@H]2CC[C@H]1C[C@@H](OC(=O)c1c[nH]c3ccccc13)C2` [Tropisetron hydrochloride] (stock concentration (mM, diluted 1:100): 7.7), for which the “HIS4 meiotic recombination assay sensitivity score” value is 0.82.

For `O=C(O)C[C@H](O)C[C@H](O)/C=C/c1c(C2CC2)nc2ccccc2c1-c1ccc(F)cc1` [Livalo] (stock concentration (mM, diluted 1:100): 5), the “HIS4 meiotic recombination assay sensitivity score” value is -3.02.

Turning to `CC(COc1ccccc1Cc1ccccc1)N1CCCCC1` (stereo not given) [Benproperine phosphate] (stock concentration (mM, diluted 1:100): 10), the “HIS4 meiotic recombination assay sensitivity score” value was 7.79 (active).

With `CC1CNc2c(cccc2S(=O)(=O)N[C@@H](CCCNC(=N)N)C(=O)N2CC[C@@H](C)C[C@@H]2C(=O)O)C1` (stereo not given in full) [Argatroban] (stock concentration (mM, diluted 1:100): 10.1), the “HIS4 meiotic recombination assay sensitivity score” value is 0.32.

With `Cc1ccnc2c1NC(=O)c1cccnc1N2C1CC1` [Viramune] (stock concentration (mM, diluted 1:100): 10), the “HIS4 meiotic recombination assay sensitivity score” value is 0.21.

Consider `COc1cc([C@@H]2c3cc4c(cc3[C@@H](O[C@@H]3O[C@@H]5CO[C@@H](C)O[C@H]5[C@H](O)[C@H]3O)[C@H]3COC(=O)[C@H]23)OCO4)cc(OC)c1O` [Etoposide] (stock concentration (mM, diluted 1:100): 10), for which the “HIS4 meiotic recombination assay sensitivity score” value is 0.11.

`Oc1ccc(C2CNCCc3c2cc(O)c(O)c3Cl)cc1` (stereo not given) [Fenoldopam mesylate] (stock concentration (mM, diluted 1:100): 7.7): the “HIS4 meiotic recombination assay sensitivity score” value was -0.24.

In the case of `C[C@]12CCC(=O)C=C1CC[C@@H]1[C@@H]2C(=O)C[C@@]2(C)[C@H]1CC[C@]2(O)C(=O)CO` [Cortisone] (stock concentration (mM, diluted 1:100): 10), the “HIS4 meiotic recombination assay sensitivity score” value was -0.95.

Consider `CCCCCCCCCCC[C@@H](C[C@@H]1OC(=O)[C@H]1CCCCCC)OC(=O)[C@H](CC(C)C)NC=O` [Orlistat] (stock concentration (mM, diluted 1:100): 10), for which the “HIS4 meiotic recombination assay sensitivity score” value is -1.52.

Regarding `CNCC[C@H](Oc1cccc2ccccc12)c1cccs1` [Duloxetine hydrochloride] (stock concentration (mM, diluted 1:100): 8.9), the “HIS4 meiotic recombination assay sensitivity score” value is 7.17 (active).

As for `NNCCc1ccccc1` [Phenelzine sulfate salt] (stock concentration (mM, diluted 1:100): 10), the “HIS4 meiotic recombination assay sensitivity score” value is -3.78.

As for `O=C(O)Cc1ccccc1Nc1c(Cl)cccc1Cl` [Diclofenac] (stock concentration (mM, diluted 1:100): 10), the “HIS4 meiotic recombination assay sensitivity score” value is 0.28.

Consider `NC1CCN(c2nc3c(cc2F)c(=O)c(C(=O)O)cn3-c2ccc(F)cc2F)C1` (stereo not given) [Tosufloxacin tosylate] (stock concentration (mM, diluted 1:100): 7), for which the “HIS4 meiotic recombination assay sensitivity score” value is -2.15.

`O=c1c(-c2ccccc2)c1-c1ccccc1` [Diphenylcyclopropenone] (stock concentration (mM, diluted 1:100): 10): the “HIS4 meiotic recombination assay sensitivity score” value was -0.87.

For the molecule `CN1CCN(c2c(F)cc3c(=O)c(C(=O)O)cn4c3c2SCC4)CC1` [Rufloxacin hydrochloride] (stock concentration (mM, diluted 1:100): 10), the “HIS4 meiotic recombination assay sensitivity score” value is -0.04.

`CCN1CC(CCN2CCOCC2)C(c2ccccc2)(c2ccccc2)C1=O` (stereo not given) [Doxapram hydrochloride] (stock concentration (mM, diluted 1:100): 10.4): the “HIS4 meiotic recombination assay sensitivity score” value was 1.8.

Consider `CO[C@H]1/C=C/O[C@@]2(C)Oc3c(C)c(O)c4c(O)c(c5c(nc6cc(C)ccn65)c4c3C2=O)NC(=O)/C(C)=C\C=C\[C@H](C)[C@H](O)[C@@H](C)[C@@H](O)[C@@H](C)[C@H](OC(C)=O)[C@@H]1C` [Rifaximin] (stock concentration (mM, diluted 1:100): 10), for which the “HIS4 meiotic recombination assay sensitivity score” value was -0.87.

As for `Cc1ccsc1C(=CCCN1CCC[C@@H](C(=O)O)C1)c1sccc1C` [Tiagabine hydrochloride] (stock concentration (mM, diluted 1:100): 9.1), the “HIS4 meiotic recombination assay sensitivity score” value is 5.07 (active).

For the molecule `CN1CC(=O)N2[C@H](c3ccc4c(c3)OCO4)c3[nH]c4ccccc4c3C[C@@H]2C1=O` [Tadalafil] (stock concentration (mM, diluted 1:100): 10), the “HIS4 meiotic recombination assay sensitivity score” value was -0.28.

In the case of `Cc1ccc(O)c([C@H](CCN(C(C)C)C(C)C)c2ccccc2)c1` [Tolterodine tartrate] (stock concentration (mM, diluted 1:100): 6.9), the “HIS4 meiotic recombination assay sensitivity score” value is 4.21.

Consider `COc1cc(N)c(Cl)cc1C(=O)NC1CCN(CCCOc2ccc(F)cc2)CC1OC` (stereo not given) [Cisapride] (stock concentration (mM, diluted 1:100): 10.5), for which the “HIS4 meiotic recombination assay sensitivity score” value was -0.37.

Turning to `O=C1c2c(O)cc(O)cc2OC(c2ccc(O)c(O)c2)C1O` (stereo not given) [Taxifolin] (stock concentration (mM, diluted 1:100): 10), the “HIS4 meiotic recombination assay sensitivity score” value is -0.97.

Regarding `CCCc1nc2c(C)cc(-c3nc4ccccc4n3C)cc2n1Cc1ccc(-c2ccccc2C(=O)O)cc1` [Telmisartan] (stock concentration (mM, diluted 1:100): 10), the “HIS4 meiotic recombination assay sensitivity score” value is -1.16.

As for `CCOC(=O)c1ncn2c1CN(C)C(=O)c1cc(F)ccc1-2` [Flumazenil] (stock concentration (mM, diluted 1:100): 10), the “HIS4 meiotic recombination assay sensitivity score” value was -0.81.

In the case of `Nc1c2c(nc3c1CCC3)CCCC2` [Amiridine] (stock concentration (mM, diluted 1:100): 10), the “HIS4 meiotic recombination assay sensitivity score” value was 1.51.

Take `CCOC(=O)OC(C)OC1=C(C(=O)Nc2ccccn2)N(C)S(=O)(=O)c2ccccc21` (stereo not given) [Ampiroxicam] (stock concentration (mM, diluted 1:100): 10): the “HIS4 meiotic recombination assay sensitivity score” value is 1.18.

As for `Cn1c(NCCN(CCO)CCCc2ccc([N+](=O)[O-])cc2)cc(=O)n(C)c1=O` [Nifekalant hydrochloride] (stock concentration (mM, diluted 1:100): 9.2), the “HIS4 meiotic recombination assay sensitivity score” value was -0.61.

`Nc1ccn([C@H]2CC[C@@H](CO)O2)c(=O)n1` [Zalcitabine] (stock concentration (mM, diluted 1:100): 10): the “HIS4 meiotic recombination assay sensitivity score” value is -0.41.

Regarding `CC(C)C[C@H](NC(=O)[C@@H](O)[C@H](N)Cc1ccccc1)C(=O)O` [Bestatin] (stock concentration (mM, diluted 1:100): 10), the “HIS4 meiotic recombination assay sensitivity score” value is -1.06.

Consider `Oc1ccc(/C=C/c2cc(O)cc(O)c2)cc1` [Resveratrol] (stock concentration (mM, diluted 1:100): 10), for which the “HIS4 meiotic recombination assay sensitivity score” value is 1.16.

With `C[N+]1(C)CCC(OC(=O)C(O)(c2ccccc2)C2CCCC2)C1` (stereo not given) [Glycopyrrolate] (stock concentration (mM, diluted 1:100): 10), the “HIS4 meiotic recombination assay sensitivity score” value was -0.65.
